PubChem BioAssay (NCI)
This is part of a sample that, as a whole, favours compounds with a hit. Of some 83,000 tested, about 20% had one in any assay.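 The endpoint reported here, percent growth, reads 100 for growth as untreated, 0 for no net growth and -100 for all cells dead.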 Unmarked numbers belong to inactive results. Active and inactive are the calls of the source. The calls were made as follows: active = growth percent below 10; inactive = the rest.

Tested on: HT29 colon
Assay: NCI-60 one-dose screen, 48 h (100 = growth as untreated, 0 = no growth, -100 = all killed)
Settings: 10 µM unless noted

In order of falling growth:
1. O=C1OC(=O)C2C3CC(c4ccccc43)C12 (centres undefined)  112%
2. S=C=NP1(N=C=S)=NP(N=C=S)(N=C=S)=NP(N=C=S)(N=C=S)=NP(N=C=S)(N=C=S)=N1 (centres undefined)  92.9%
3. COc1cc(-c2nc(N)n(CC(=O)Nc3ccc(/C(C)=N\O)cc3)n2)cc(OC)c1OC  86.4%
4. CC(C)(C)C(=O)/C=c1/[nH]c(=O)/c(=C/c2ccccc2O)s1  72.2%
5. COc1ccc(-c2nn(-c3ccc(NC(=O)c4cc(C(F)(F)F)cc(C(F)(F)F)c4)cc3)cc2-c2ccncc2)cc1Cl  53.7%
6. Cc1ccc2oc(=O)cc(C3C(C#N)=C(N)Oc4c3ccc3ccccc43)c2c1 (centres undefined)  38.8%
7. COc1ccc(-c2c(C#N)cnc(N)c2-c2nc3cc(C)c(C)cc3[nH]2)cc1  37.3%
8. C=C1C(=O)O[C@H]2[C@H]1CC/C(C(=O)Nc1ccc(OC)c(C(N)=O)c1O)=C\CC[C@@]1(C)O[C@@H]21  36%
9. CCCCC(=O)Nc1nc2ccc(SCCC)cc2s1  18%
10. COc1cc2ncnc(Oc3ccc(NC(=O)Nc4ccc(CN5CCOCC5)c(C(F)(F)F)c4)c4ccccc34)c2cc1OC  14.2%

With CC[C@@]1(O)C(=O)OCc2c1cc1n(c2=O)Cc2c-1nc1ccccc1c2/C=N/OC(C)(C)C the growth was -13.9% (active).
With COc1ccc(OC)c(NCC(=O)n2nc(/C=C\c3ccc(O)c(OC)c3)cc2/C=C\c2ccc(O)c(OC)c2)c1 the growth was -70.2% (active).
For COc1ccc2c(c1)OC(N)=C(C#N)C2c1ccc(F)cc1 (centres undefined), the growth was 5.87% (active).
In the case of c1ccc(CNCCN(CCNCc2ccccn2)Cc2ccc3ccccc3c2)nc1, the growth is reported as 6.31% (active).
